Consider 34 molecules from PubChem BioAssay (NCI).

“And” between values parts separate entries of the source, which are not always exact repeats. Equal entries are not always repeated. The panel holds about 83,000 compounds, 20% with a hit somewhere; the sample as a whole holds those more often.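 The endpoint reported here, percent growth, reads 100 for growth as untreated, 0 for no net growth and -100 for all cells dead.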 Values without a mark were called inactive. The source made the active and inactive calls. The calls were made as follows: active = growth percent below 10; inactive = the rest.

The test concerns HOP-92 NSCLC. Kind of test: NCI-60 one-dose screen, 48 h (100 = growth as untreated, 0 = no growth, -100 = all killed). The following applies: 10 µM unless noted.
With `CCCn1c(NC(=O)c2cccc(C(N)=O)c2)nc2ccc(CN3CCCCC3)cc21`, the growth is 84.4%. With `Fc1ccc(Nc2nnc(-c3c[nH]c4ccccc34)o2)cc1`, the growth is 58.2%. To `CC1=C(C(=O)OC(C)C)C(c2ccc(O)cc2)NC(=O)N1` (centres undefined) belongs 105%; to `COc1ccc(NC(=O)Cn2c(/C=C/c3ccc([N+](=O)[O-])cc3)nc3ccccc3c2=O)cc1`, -12% (active). For `O=C(c1ccc(O)cc1)C1[C@H](c2ccc(Cl)cc2)[C@@H](c2ccccc2)NC12C(=O)Nc1ccccc12` (some centres undefined) the value was -27.8% (active). For `O=c1ccc(Cn2c(C(F)(F)F)cc3c(Cl)ncnc32)c[nH]1` the value was 78.6%; for `O=C(CSc1nc2c(c(=O)[nH]1)CCCC2)Nc1ccccc1C(=O)O`, 117%.

On to `COc1ccc2[nH]c(O)c(N=Nc3nc(-c4ccc(C#N)cc4)cs3)c2c1`, for which the growth was 25.1%.

On to `COc1ccc(-c2nc3ccc(-c4nnc(SCC(=O)Nc5ccc(/C(C)=N\O)cc5)o4)cc3[nH]2)cc1`, for which the growth is 104%. To `Cc1ccc(C2CC(c3ccc(NC(=O)Nc4ccccc4)cc3)=NN2c2ccc(S(C)(=O)=O)cc2)cc1` (centres undefined) belongs -50.4% (active); to `CN1CCN(C(=O)Oc2cc3c(c4ccccc24)[C@H](CCl)CN3C(=O)c2cc3cc(OCCCN4CCC4)ccc3[nH]2)[C@H]2CSSC[C@H]21`, -18.8% (active); to `Cc1ccc(N=Nc2c(N)nn3c(-c4cc5ccccc5oc4=O)ccnc23)cc1`, 49.9%. For `C[C@@H]1[C@H]2C[C@@H](C[C@H]1NCc1nc3ccccc3n1C1CCCCCC1)C2(C)C` the value was 28.9%; for `Cc1ccc(C(=O)Nc2cc(-n3ccnc3)cc(C(F)(F)F)c2)cc1-n1cc(-c2cnc3cccnn23)nn1`, 78.8%. For `CCC(=O)c1c2c(c3ccc4c5ccccc5ccc4n13)C(=O)c1ccccc1C2=O`, the growth is 117%. To `N#Cc1c(NC(=O)N2CCOCC2)n(-c2ccc(OC(F)(F)F)cc2)c2cc(F)ccc12` belongs 102%; to `CC(=O)Nc1cccc(-n2c(COc3ccc(Br)cc3)nc3ccccc32)c1`, 90% and 108%. To `COc1ccc(-c2cc(C(=O)OCc3ccc(Br)cc3)nn2-c2ccc(S(C)(=O)=O)cc2)cc1OC` belongs 69.5%. For `Cc1nc(N)ncc1-c1ccc2ncnc(N3CCc4cc(F)c(Cl)cc43)c2c1` the value was 13.6%; for `COc1ccc(C(=O)NNC(=O)CSc2nc3sc4c(c3c(=O)n2-c2ccc(Cl)cc2)CCCC4)cc1`, 60.8%.

For the molecule `Cn1cc(-c2cc3nc(-c4cn(C)c5ncccc45)cc(N)n3n2)c2cc(F)ccc21`, the growth was -0.741% (active). For `COc1ccc2[nH]c(=O)c(CSc3ccccc3Nc3nccc(-c4ccc(C(F)(F)F)cc4)n3)cc2c1` the value was 26.7%; for `N#CC1=C(c2cccs2)Nc2c(c(-c3ccccc3)nn2-c2ccccc2)C12C(=O)Nc1ccc(Br)cc12` (centres undefined), -24.7% (active); for `CCN1CCN(Cc2ccc(C(=O)Nc3cccc(Nc4ccc5c(OC)cccc5n4)c3)cc2C(F)(F)F)CC1`, -75.1% (active). For `O=C(Nc1ccc(S(=O)(=O)N2CCCCC2)cc1)C(Cl)Cl` the value was 116%; for `O=[N+]([O-])c1cccc(-c2nnc3c(/C=C/c4ccc(F)cc4)nc4ccccc4n23)c1`, 80%; for `COc1ccc(/C=C/C(=O)c2ccc(OC)c(S(N)(=O)=O)c2)c(C(F)(F)F)c1`, 6.4% (active).

Consider `COc1ccc2[nH]cc(-c3cc4nc(-c5cn(C)c6ncc(Br)cc56)cc(N)n4n3)c2c1`, for which the growth was -79.2% (active). For `N#CC1=C(c2cccs2)Nc2c(c(-c3ccccc3)nn2-c2ccccc2)C12C(=O)Nc1ccc(Cl)cc12` (centres undefined), the growth is -8.79% (active). To `Oc1ccc(F)c(Nc2nc(SCCN3CCOCC3)nc3c2cnn3CC(Cl)c2ccc(Br)cc2)c1` (centres undefined) belongs 1.93% (active); to `O=C(NNC(=S)NCCc1ccccc1)c1ccc(OCc2nc3ccc(Cl)cc3[nH]2)cc1`, 144%. For `COc1c(B(O)O)cc(F)cc1-c1nc2c(F)cc3[nH]ncc3c2c2c1CCCC2`, the growth is 17.2%. To `C[C@H]1[C@@H](CC(=O)N[C@@H](Cc2coc3ccccc23)B(O)O)O[C@@H]2OC3(C)CC[C@H]4[C@H](C)CC[C@@H]1[C@@]24O3` belongs 23.2%; to `C#CCN(C)CCCOc1ccc(N(C)C(=O)c2cc(C(C)C)c(O)cc2O)cc1Cl`, -23.9% (active).
